In ChEMBL document CHEMBL4513216, “Probing the Open Global Health Chemical Diversity Library for Multistage-Active Starting Points for Next-Generation Antimalarials” (ACS Infect Dis, 2020):
The whole screen tested about 69,000 compounds, of which about 8,600 (12%) showed an effect of 50% or more. The sample holds strong results, similar compounds and a random draw of the others, so the mix is not that of the screen.

system: Plasmodium berghei; experiment: Screen against P. berghei liver stage (PbLuc), transformed with Luciferase, at 10uM; assay type: functional, HepG2; conditions: tested at 10 uM

| SMILES | INHIBITION [%] |
| --- | --- |
| Cc1cc(-c2nccs2)nc(C2CCN(Cc3ccccn3)CC2)n1 | 23.9 |
| COc1ccc(CN2CCC(C(N)=O)C2)c(Br)c1OC (stereo unspecified) | -0.87 |
| Cc1cccc(CN2CCC3(CCC(CC(=O)N(C)C)CC3)CC2)n1 | 23.1 |
| Cc1cccnc1NC(=O)c1ccc(F)c(S(=O)(=O)N2CCC2)c1 | 13.3 |
| CCc1nccn1C1CCCN(C(=O)c2csc(NC(C)=O)n2)C1 (stereo unspecified) | 20.1 |
| O=C(NCCN1CCOC1=O)c1cc(-c2ccccc2)on1 | 30.2 |
| CC(C)C1CN(C(=O)c2cc(=O)[nH]c(=O)[nH]2)CCCN1CC1CC1 (stereo unspecified) | 74.8 |
| Cc1cnc(N2CCOC3(CCCN(C)C3)C2)nc1 (stereo unspecified) | 52.3 |
| CC(C)c1cc(C(=O)N2CCCC2c2nc(-c3ccccc3)no2)[nH]n1 (stereo unspecified) | 55.5 |
| COCCN(C)C(=O)Nc1cc2c(cc1SC)OCCO2 | -34 |
| CCNC(=O)N(C)C1CCN(Cc2ncc(C)c(OC)c2C)CC1 | 82.6 |
| COc1ccc(-c2cc(C3CCN(C(C)=O)CC3)ccn2)cc1 | -24.1 |
| CS(=O)(=O)N1CCN(c2ccnc(N3CCCCC3)n2)CC1 | 58.5 |
| Cc1ccc2c(c1)CCC2NCc1c(C)nn(C)c1N1CCOCC1 (stereo unspecified) | 33.8 |
| Cc1nc(CN(C)C2CCN(CCn3cc(C#N)cn3)C2)no1 (stereo unspecified) | 53.9 |
| CCn1cc(CN2CCCN(C(=O)c3cc(C)no3)CC2)cn1 | 25.4 |
| O=C1CC2(CCN(Cc3ccc(C(F)(F)F)nc3)CC2)CN1 | 16.43 |
| O=C1[C@@H]2CN(c3ncnc4[nH]ccc34)C[C@]2(C(=O)O)CN1CC1CC1 | 36.6 |
| CCc1nc(C2CCCN(C(=O)c3ccncc3)C2)no1 (stereo unspecified) | -61.4 |
| CN(C(=O)c1ccccc1F)[C@@H]1CC[C@@H](O)[C@@H]1O | 34.1 |
| CCOc1ncccc1NC(=O)NC1CCN(S(C)(=O)=O)CC1 | 44.8 |
| COc1ccc([C@@H]2CN(Cc3ccncc3)C[C@H]2N(C)C)cc1 | 33 |
| Cn1cc(CN2CC[C@H]3O[C@@H](C(=O)NC4CC4)CC[C@H]32)cn1 | 62.4 |
| Cc1nc2ccc(C(=O)N3C[C@@H](O)[C@H](N4CCN(C)CC4)C3)cc2[nH]1 | 46 |

| SMILES | INHIBITION [%] |
| --- | --- |
| Cn1cc(C(=O)N2CCCN(c3cccnn3)CC2)c2ccccc21 | -0.532 |
| Cc1ccnc(C2(C)CCCN2S(=O)(=O)c2c(C)noc2C)n1 (stereo unspecified) | 0.705 |
| N#Cc1ccc(CNCCn2cccn2)c(F)c1 | 20.74 |
| c1cncc(OCc2nc(C3CC3)nn2-c2ccc3c(c2)OCCO3)c1 | 25.4 |
| CC(C)(C)Nc1c(C2CCCN(C(=O)C3CC3)C2)nc2ccccn12 (stereo unspecified) | 14.05 |
| OC1CCN(Cc2cc3c(cc2Br)OCCO3)CC1 | 28.3 |
| CC(C)NC(=O)[C@H]1C[C@@H]2[C@@H](C1)OCCN2Cc1ccco1 | 7.24 |
| Cc1cnn(C2CN(CC(O)c3ccc(F)cc3)C2)c1 (stereo unspecified) | -30.1 |
| O=C(NCCC1CCCCO1)c1cc(COc2cncc(Cl)c2)on1 (stereo unspecified) | 59.3 |
| Cn1cc(S(=O)(=O)NCCc2ccsc2)cn1 | 70.9 |
| O=C1NCC2(CCCN(C(=O)c3csc(-c4cccs4)n3)C2)O1 (stereo unspecified) | 22 |
| COCCOc1ccnc(-c2noc([C@@H]3CCCN3CC(C)C)n2)c1 | -15.6 |
| CC(=O)NCCNC(=O)CNC1CCCN(c2ccc(C)nn2)C1 (stereo unspecified) | 47 |
| CC(CCN(C)C)NC(=O)N1CCSC(C)(C)C1 (stereo unspecified) | 60.3 |
| CN(C)S(=O)(=O)N1CCCC1c1cccc(-n2ccnc2)n1 (stereo unspecified) | 33.7 |
| CS(=O)(=O)N[C@@H]1CCO[C@]2(CCN(CC3CCOCC3)C2)C1 | -33.9 |
| COCCN1C(=O)CC[C@@H]2[C@H]1CCN2Cc1cccc(C#N)c1 | 27.6 |
| CO[C@@H]1CC[C@@H](NC(=O)CCc2ccc(Cl)cc2)[C@H]1O | 5.35 |
| COc1ccc2c(c1)CC(NCc1cccc(CO)c1)CC2 (stereo unspecified) | 47.1 |
| Cn1cc(CN2CCCC(CCc3ccc(F)cc3)C2)cn1 (stereo unspecified) | 59.2 |
| CC(O)C(=O)N1CCC(c2[nH]ncc2-c2ccccc2)CC1 (stereo unspecified) | 1.66 |
| COc1ccc(NC(=O)C(C)n2cncn2)cn1 (stereo unspecified) | -33.9 |
| CCOc1c(Br)cc(/C=C/c2ncc(C(=O)O)s2)cc1OC | -39.3 |
| COCc1cc(NCCc2ccccn2)n2nccc2n1 | 26.6 |

| SMILES | INHIBITION [%] |
| --- | --- |
| CSCC(CCO)Nc1cccc(C(F)(F)F)n1 (stereo unspecified) | 22.8 |
| CCC(=O)N1CCC(Cc2ccccc2-c2ccncc2)(C(N)=O)C1 (stereo unspecified) | 7.52 |
| Cc1cccc(OCC(=O)NS(=O)(=O)Cc2ccccc2)c1 | 22.9 |
| COC(=O)c1cccn1C1CCN(S(=O)(=O)c2ccccc2)CC1 | 19.5 |
| CC(C)Cc1noc(CN(C)c2ncccn2)n1 | -33.3 |
| CN1CCC(N(C)CCC(=O)N2CCC(OCc3ccccc3)CC2)C1 (stereo unspecified) | 23.8 |
| CCN(Cc1ccc2c(c1)OCCO2)C(=O)NCc1nncn1CC | 11.4 |
| CS(=O)(=O)c1cncnc1C1CCCN(C(=O)Nc2ccc(F)cc2)C1 (stereo unspecified) | -18.555 |
| Cc1cnn(CC2CCN(CC(O)c3ccccc3)CC2)c1 (stereo unspecified) | 33 |
| Cc1nc(C)n(CCCNC(=O)C(C)n2ccnc2C(C)C)n1 (stereo unspecified) | -129 |
| O=C(CC1CCC2(CC1)CCN(Cc1nccs1)CC2)N1CC=CC1 | 35.2 |
| Cc1nc2ccccn2c1CC(=O)N[C@@H]1CC[C@@H](N2CCOCC2)[C@@H]1O | 52 |
| Cc1nc(-c2ccsc2)ccc1C(=O)NCCC1CCCO1 (stereo unspecified) | 52.7 |
| Cc1ccc(C(=O)NCC(O)c2cnn(C)c2)c(Br)c1 (stereo unspecified) | 29.7 |
| CCOc1cccc(NC(=O)c2cnc(C)cn2)n1 | -24.5 |
| NC1CC(C(F)(F)F)=NC=C1c1ccc(Cl)cc1 (stereo unspecified) | 59 |
| Cc1cccc(CN2CCc3ncnc(N4CCCC4)c3CC2)n1 | -27.4 |
| Cc1cc(C(=O)NC2CCCOc3cc(Cl)ccc32)n(C)n1 (stereo unspecified) | 43.6 |
| COc1cc(C)nc(N2CCN(Cc3nccn3C)CC2)n1 | 41.4 |
| Cc1ccc(NC(=O)N(CCO)Cc2ccsc2)cc1 | -71.5 |
| Cc1noc(C)c1CN1CCO[C@H]2CN(Cc3cccnc3)C[C@H]21 | 14.6 |
| c1cncc(COC[C@H]2CC[C@H]3[C@H](CCN3Cc3cccs3)O2)c1 | 31.8 |
| CC(C)(C)NC(=O)CNC(=O)Nc1cc(-c2ccccc2)ns1 | 26 |
